Assay results from ChEMBL document CHEMBL3988442, “University of Dundee, Small-Polar-MMV Screening Library” (2021).
For some assays here: Entries with a potency or affinity are not part of this list.

Key:
Design in all cases: scale not given: direction of the effect not stated beside the values
[1] = target: Protein translocase subunit SecA (Escherichia coli (strain K12)) (UniProt P10408); experiment: Assay to Identify E. coli SecA ATPase Inhibitors; type: functional; conditions: 30 µM
[2] = target: T1, Ubiquitin-activating enzyme e1, putative (Leishmania donovani (strain BPK282A1)) (UniProt E9BSI1); experiment: Leishmania donovani Ubiquitin Activating Enzyme (LdE1); type: functional; conditions: 30 µM
T1 sequence (whole entry): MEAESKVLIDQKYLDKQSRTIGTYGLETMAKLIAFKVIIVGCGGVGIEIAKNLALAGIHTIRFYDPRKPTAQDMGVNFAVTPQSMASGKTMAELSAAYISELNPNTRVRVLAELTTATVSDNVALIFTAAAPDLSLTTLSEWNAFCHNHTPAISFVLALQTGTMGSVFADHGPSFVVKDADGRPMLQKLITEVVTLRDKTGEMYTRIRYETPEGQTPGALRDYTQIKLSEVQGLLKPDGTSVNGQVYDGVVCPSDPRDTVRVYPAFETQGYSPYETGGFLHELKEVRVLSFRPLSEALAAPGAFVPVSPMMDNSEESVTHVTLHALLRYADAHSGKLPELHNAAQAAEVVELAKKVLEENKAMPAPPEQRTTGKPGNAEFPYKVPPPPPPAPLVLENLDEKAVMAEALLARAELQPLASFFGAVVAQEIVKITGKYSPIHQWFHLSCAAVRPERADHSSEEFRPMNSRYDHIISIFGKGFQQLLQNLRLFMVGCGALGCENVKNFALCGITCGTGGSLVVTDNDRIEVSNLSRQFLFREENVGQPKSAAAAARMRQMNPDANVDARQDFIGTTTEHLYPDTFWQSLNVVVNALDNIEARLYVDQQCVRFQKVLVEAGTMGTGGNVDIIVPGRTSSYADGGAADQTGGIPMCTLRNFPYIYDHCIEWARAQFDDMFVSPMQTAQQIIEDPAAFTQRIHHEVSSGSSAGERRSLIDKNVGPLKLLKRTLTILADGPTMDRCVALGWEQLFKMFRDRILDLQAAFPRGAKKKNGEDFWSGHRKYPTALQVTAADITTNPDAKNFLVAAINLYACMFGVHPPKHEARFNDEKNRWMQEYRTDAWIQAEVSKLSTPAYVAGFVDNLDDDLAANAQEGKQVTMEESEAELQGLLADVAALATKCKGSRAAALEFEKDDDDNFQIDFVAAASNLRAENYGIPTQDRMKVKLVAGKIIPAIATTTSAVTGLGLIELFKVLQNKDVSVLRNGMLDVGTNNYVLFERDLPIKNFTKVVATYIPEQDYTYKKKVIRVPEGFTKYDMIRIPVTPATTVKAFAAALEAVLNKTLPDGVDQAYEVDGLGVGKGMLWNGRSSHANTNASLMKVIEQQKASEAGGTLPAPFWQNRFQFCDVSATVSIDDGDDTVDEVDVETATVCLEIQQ

[3] = target: AMP-activated protein kinase, AMPK (Homo sapiens) (UniProt P54646+O43741+P54619+Q9UGJ0+Q9Y478+Q13131+Q9UGI9); experiment: AMP-dependent Kinase enzyme assay. An in vitro enzyme assay that detects ADP turnover that is directly proportional to AMPK activity. This uses naive AMPK that is activated during the assay with MK-8722; type: functional; conditions: 30 µM
[4] = target: Sialic acid-binding Ig-like lectin 9 (Homo sapiens) (UniProt Q9Y336); experiment: Hs-Siglec9 ALPHAscreen SOP 20170721; conditions: 10 µM
Sequence of Sialic acid-binding Ig-like lectin 9 (Homo sapiens) (Q9Y336 whole entry): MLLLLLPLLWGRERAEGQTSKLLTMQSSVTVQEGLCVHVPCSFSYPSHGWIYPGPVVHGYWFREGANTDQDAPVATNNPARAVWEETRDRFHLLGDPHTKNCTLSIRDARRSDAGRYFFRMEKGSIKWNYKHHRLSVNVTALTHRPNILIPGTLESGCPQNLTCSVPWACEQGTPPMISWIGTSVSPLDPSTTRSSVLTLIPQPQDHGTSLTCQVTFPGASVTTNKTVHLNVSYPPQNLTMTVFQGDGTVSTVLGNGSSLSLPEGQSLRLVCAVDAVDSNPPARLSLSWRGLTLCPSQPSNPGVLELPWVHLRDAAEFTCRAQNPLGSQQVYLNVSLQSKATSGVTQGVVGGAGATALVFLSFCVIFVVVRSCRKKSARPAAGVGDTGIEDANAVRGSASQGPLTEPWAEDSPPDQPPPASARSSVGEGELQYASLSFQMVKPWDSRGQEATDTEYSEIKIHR

Trypanosoma cruzi = experiment: Trypanosoma cruzi phosphomannomutase and mannose-1-phosphate guanylyltransferase assay; type: functional; conditions: 10 µM
[5] = target: T2, Arginase-2, mitochondrial (Homo sapiens) (UniProt P78540); experiment: in vitro enzyme assay to detect the production of urea directly proportional to the activity of Arginase II; type: functional; conditions: 33.3 µM; also: in the data most compounds retested in dose-response had high values
T2 sequence (whole entry): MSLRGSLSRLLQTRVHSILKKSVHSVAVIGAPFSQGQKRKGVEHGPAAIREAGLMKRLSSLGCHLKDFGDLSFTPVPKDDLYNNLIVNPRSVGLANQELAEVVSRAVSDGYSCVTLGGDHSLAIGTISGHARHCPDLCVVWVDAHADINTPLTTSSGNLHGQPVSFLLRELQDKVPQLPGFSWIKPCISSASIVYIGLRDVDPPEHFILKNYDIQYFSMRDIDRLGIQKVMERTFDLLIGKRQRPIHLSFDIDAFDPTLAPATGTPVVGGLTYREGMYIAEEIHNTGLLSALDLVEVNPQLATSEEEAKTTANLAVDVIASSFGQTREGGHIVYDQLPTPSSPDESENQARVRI

[6] = target: T3, Proteasome subunit beta (Trypanosoma cruzi) (UniProt O96673); experiment: Trypanosoma cruzi proteasome chymotrypsin-like activity (TcProtChymo) assay.; also: in the data most compounds retested in dose-response had high values; type: functional; conditions: 9.37 µM
T3 sequence (whole entry): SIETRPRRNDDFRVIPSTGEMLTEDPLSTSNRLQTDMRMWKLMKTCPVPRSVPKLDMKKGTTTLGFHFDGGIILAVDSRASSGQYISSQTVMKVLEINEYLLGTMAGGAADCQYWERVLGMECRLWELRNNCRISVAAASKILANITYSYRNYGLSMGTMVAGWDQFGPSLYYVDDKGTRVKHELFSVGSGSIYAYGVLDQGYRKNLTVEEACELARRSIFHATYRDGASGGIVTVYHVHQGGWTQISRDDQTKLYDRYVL

Homo sapiens = species on record: Homo sapiens; experiment: To identify inhibition of the IFN signalling (Jak-Stat) pathway via expression of an eGFP reporter gene under the control of an IFN-stimulated response element (ISRE) containing MxA promoter.; type: functional; conditions: 30 µM
[7] = target: T4, Tyrosyl-tRNA synthetase, putative (Trypanosoma cruzi (strain CL Brener)) (UniProt Q4DSP6); experiment: Trypanosoma cruzi tyrosyl tRNA synthetase (TcYRS) _High Tyrosine SOP; type: functional; conditions: 30 µM; also: in the data most compounds retested in dose-response had high values
T4 sequence (whole entry): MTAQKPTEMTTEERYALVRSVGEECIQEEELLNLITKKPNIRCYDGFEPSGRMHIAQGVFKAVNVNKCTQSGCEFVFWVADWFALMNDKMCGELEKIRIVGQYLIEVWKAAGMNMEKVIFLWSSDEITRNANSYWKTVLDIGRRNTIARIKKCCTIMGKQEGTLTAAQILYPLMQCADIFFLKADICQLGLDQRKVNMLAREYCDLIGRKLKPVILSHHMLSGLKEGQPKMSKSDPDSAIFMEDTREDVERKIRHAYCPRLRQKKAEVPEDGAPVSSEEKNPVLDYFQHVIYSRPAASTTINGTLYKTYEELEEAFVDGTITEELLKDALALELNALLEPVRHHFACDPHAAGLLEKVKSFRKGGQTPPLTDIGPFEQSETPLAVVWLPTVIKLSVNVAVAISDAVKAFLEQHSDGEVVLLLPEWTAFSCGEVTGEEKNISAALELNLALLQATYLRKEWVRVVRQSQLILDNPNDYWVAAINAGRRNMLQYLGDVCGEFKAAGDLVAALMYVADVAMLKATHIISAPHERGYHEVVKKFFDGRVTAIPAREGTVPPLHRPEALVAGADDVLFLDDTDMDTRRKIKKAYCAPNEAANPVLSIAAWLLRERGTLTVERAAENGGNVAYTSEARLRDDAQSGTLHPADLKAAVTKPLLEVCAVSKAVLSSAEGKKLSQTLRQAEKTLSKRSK

[8] = target: T4, Tyrosyl-tRNA synthetase, putative (Trypanosoma cruzi (strain CL Brener)); experiment: Trypanosoma cruzi tyrosyl tRNA synthetase (TcYRS) SOP; type: functional; conditions: 30 µM
[9] = target: Chromo domain-containing protein 1 (Saccharomyces cerevisiae (strain ATCC 204508 / S288c) (Baker's yeast)) (UniProt P32657); experiment: ScCHD-1 Enzyme Inhibition Assay; type: functional; conditions: 30 µM; also: in the data most compounds retested in dose-response had high values
Sequence of Chromo domain-containing protein 1 (Saccharomyces cerevisiae (strain ATCC 204508 / S288c) (Baker's yeast)) (P32657 whole entry, the tested form may be a part): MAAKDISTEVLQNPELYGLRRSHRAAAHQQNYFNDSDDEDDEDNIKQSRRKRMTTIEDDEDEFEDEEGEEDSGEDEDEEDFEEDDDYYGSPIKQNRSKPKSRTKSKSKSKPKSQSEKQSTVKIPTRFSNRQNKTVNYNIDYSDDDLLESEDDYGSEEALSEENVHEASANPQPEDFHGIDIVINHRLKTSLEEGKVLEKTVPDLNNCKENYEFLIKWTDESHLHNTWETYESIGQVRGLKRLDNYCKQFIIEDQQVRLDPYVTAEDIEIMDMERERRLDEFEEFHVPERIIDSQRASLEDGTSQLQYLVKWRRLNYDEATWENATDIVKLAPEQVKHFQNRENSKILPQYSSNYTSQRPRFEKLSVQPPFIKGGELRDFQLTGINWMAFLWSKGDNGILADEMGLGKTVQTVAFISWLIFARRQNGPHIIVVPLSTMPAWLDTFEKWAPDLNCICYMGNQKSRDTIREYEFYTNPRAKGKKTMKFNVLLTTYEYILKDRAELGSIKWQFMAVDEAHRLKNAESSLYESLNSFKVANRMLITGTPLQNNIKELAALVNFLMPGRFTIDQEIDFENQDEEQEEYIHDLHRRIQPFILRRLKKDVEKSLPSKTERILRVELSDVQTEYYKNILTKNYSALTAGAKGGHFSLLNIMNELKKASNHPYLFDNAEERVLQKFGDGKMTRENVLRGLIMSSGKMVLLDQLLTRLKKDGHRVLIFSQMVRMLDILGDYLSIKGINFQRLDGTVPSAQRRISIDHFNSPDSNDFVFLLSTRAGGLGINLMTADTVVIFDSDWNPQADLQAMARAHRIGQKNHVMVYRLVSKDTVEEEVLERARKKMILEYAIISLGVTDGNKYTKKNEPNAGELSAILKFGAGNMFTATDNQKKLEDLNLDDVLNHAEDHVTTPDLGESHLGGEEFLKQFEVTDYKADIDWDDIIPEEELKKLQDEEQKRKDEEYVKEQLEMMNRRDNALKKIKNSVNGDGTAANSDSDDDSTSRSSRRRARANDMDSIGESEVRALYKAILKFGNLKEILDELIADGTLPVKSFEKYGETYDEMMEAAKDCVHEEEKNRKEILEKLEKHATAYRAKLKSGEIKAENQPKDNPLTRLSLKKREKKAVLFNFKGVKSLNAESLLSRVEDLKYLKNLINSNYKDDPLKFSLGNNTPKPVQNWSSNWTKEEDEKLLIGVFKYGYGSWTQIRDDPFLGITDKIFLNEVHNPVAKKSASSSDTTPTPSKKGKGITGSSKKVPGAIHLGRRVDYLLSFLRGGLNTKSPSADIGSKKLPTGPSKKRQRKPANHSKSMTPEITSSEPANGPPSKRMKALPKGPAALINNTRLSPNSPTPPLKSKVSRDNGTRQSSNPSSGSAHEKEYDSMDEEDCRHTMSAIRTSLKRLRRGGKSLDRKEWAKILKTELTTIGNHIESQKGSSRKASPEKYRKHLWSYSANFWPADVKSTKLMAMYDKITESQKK

Sequence of Protein translocase subunit SecA (Escherichia coli (strain K12)) (P10408 whole entry): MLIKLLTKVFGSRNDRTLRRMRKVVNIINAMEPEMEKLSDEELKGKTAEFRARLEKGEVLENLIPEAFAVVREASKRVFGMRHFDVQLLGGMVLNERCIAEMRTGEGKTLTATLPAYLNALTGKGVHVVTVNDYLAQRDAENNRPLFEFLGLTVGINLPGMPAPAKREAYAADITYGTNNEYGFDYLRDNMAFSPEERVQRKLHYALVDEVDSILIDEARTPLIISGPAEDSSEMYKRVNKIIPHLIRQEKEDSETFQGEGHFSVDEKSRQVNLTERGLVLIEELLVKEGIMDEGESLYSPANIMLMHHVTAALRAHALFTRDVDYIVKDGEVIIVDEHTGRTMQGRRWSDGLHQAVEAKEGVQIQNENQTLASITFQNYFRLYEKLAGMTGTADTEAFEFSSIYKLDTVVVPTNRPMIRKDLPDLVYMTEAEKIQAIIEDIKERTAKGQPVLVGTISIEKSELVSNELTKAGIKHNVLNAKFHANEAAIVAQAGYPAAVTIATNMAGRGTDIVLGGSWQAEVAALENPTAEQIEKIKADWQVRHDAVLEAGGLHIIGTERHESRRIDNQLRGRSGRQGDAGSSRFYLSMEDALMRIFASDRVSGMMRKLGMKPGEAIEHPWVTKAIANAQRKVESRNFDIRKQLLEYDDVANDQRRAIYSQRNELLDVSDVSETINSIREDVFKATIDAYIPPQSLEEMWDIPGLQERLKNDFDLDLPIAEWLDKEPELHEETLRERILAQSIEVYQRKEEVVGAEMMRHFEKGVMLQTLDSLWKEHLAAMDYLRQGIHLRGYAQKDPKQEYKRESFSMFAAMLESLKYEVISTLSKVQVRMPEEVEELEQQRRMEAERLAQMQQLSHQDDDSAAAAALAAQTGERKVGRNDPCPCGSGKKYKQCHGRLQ

Row | Structure (SMILES) | Percent Effect [1] [%] | Percent Effect [2] [%] | Percent Effect [3] [%] | Percent Effect [4] [%] | Percent Effect (Trypanosoma cruzi) [%] | Percent Effect [5] [%] | Percent Effect [6] [%] | Percent Effect (Homo sapiens) [%] | Percent Effect [7] [%] | Percent Effect [8] [%] | Percent Effect [9] [%]
1 | O=C1N(Cc2ccccc2F)CCCC12CCN(C1CCSCC1)C2 (stereo not given) | -1.79 | -8 | -0.682 | 0.979 | -1.46 | 3.65 | 8.37 | -10.4 | 8.2 | 8.64 | 0.67
2 | Cn1c(Cn2ccnc2)nnc1C1CCN(Cc2cccnc2N)CC1 | -2.31 | -9.72 | 1.79 | -9.15 | -2.62 | 3.53 | 9.12 | -8.94 | 2.1 | 2.56 | -3.65
3 | Cc1n[nH]c(C2CN(C(=O)c3cc(C4CC4)[nH]n3)CCO2)n1 (stereo not given) | -3.77 | 13 | 3.73 | 15.3 | -0.0979 | 0.632 | 9.78 | -11 | 5.71 | 11.8 | -11.2
4 | Nc1nccc(N2CCCC(CO)(CCOc3ccccc3)C2)n1 (stereo not given) | -4.62 | 2.6 | -0.596 | 19 | 8.75 | -13.8 | 15.3 | 41.9 | 7.53 | 13.6 | -3.14
5 | Cc1cccc(CN2CC3(CCNCC3)OCC2=O)n1 | -6.42 | 2.7 | 2.52 | -3.05 | 1.37 | -0.833 | 2.11 | 2.26 | 4.95 | 11 | -6.46
6 | CCc1cc(NCC(O)CN2CCCCC2)n2ncnc2n1 (stereo not given) | -4.14 | 7.89 | 2.69 | 4.78 | 1.27 | -2.37 | 15.2 | 3.03 | 4.25 | 13 | -4.78
7 | CC(C)c1nnc2ccc(N3CCC(C(N)=O)CC3)nn12 | -7.89 | 1.33 | 11.2 | 0.782 | -4.52 | -8.63 | 3.14 | -2.58 | -1.06 | 0 | -7.68
8 | Cc1noc(C)c1CN1CC2(CCN(C(=O)c3c[nH]cn3)C2)CC1=O (stereo not given) | -0.0681 | 13.3 | -2.8 | 13.2 | -3.48 | -49.3 | 17.8 | -2.42 | 2.08 | 17.5 | -4.57
9 | O=C(COCc1ccccc1Cl)N1CCCC(n2cccn2)C1 (stereo not given) | -4.85 | 18.2 | 6.5 | -7.66 | -1.08 | 4 | 20.4 | 20.2 | 2.86 | 11.8 | -9.25
10 | Cc1cnn(CC2CCCCN2C(=O)c2ccnc(N(C)C)c2)c1 (stereo not given) | -4.87 | 10.4 | 2.75 | 9.97 | -0.49 | 4.42 | 13.8 | 5.85 | 2.86 | 9.41 | -16.5
